In PubChem BioAssay AID687036 (The Scripps Research Institute Molecular Screening Center, 2013):
The whole screen tested about 3,300 compounds, of which about 1,400 (42%) were called active.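 How the source made its calls: active means mean inhibition across replicates above the hit cutoff derived for the earlier primary screen (cut at about 22% in these data); inactive means the rest.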 So high a share suggests a set chosen from earlier hits. The list is a sample of the results.

Each molecule was assayed against Protein arginine N-methyltransferase 1 (Homo sapiens) (UniProt Q99873) (assay: human PRMT1 activity-probe blockers, retest – biochemical, fluorescence polarization, triplicate, confirmation (AID 687036)). Settings: recombinant His-PRMT1, activity-based probe fluorescence polarization; at 2.79 µM; active compounds read high.
Sequence of Protein arginine N-methyltransferase 1 (Homo sapiens) (Q99873 whole entry, looked up): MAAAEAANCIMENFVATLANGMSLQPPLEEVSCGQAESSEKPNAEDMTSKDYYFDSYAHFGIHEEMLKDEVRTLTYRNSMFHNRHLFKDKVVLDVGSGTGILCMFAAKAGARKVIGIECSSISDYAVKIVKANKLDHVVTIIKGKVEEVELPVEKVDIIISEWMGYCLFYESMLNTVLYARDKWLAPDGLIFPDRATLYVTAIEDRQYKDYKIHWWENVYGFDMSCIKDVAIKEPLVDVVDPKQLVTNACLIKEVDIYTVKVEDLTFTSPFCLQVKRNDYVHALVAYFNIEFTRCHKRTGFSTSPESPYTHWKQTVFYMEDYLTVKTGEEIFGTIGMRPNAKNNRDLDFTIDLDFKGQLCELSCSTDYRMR

inhibition, active:
O=S(=O)(O)c1cc2onnc2c2ccccc12 53.5%
COc1ccccc1NC(=O)/C=C/C(N)=O 55.8%
CSc1nc(C)cc(SC(C(C)=O)C(=O)Nc2ccccc2)n1 (stereo not drawn) 22.5%
CCN1/C(=C/C(=S)Nc2ccccc2)Sc2ccccc21 24.8%
CCOC(=O)C(Sc1ncc(C#N)c(N)n1)C(C)C (stereo not drawn) 37%
Cc1ccc(-c2nn(-c3ccccc3)cc2CN(Cc2ccccc2)C(=O)CCC(=O)O)o1 21.8%
O=C(CSc1cccc[n+]1[O-])c1ccc(-c2ccccc2)cc1 25.6%
N#Cc1c(N2CCCCC2)nc(N)c2c(N)nc(SCC(=O)O)cc12 56.5%
COC(=O)/C=C\C(=O)Nc1cccc([N+](=O)[O-])c1 87.6%
OCCN1CCN(C(=S)c2ccc(-c3ccccc3)cc2)CC1 61.8%
O=C(Nc1nc(-c2ccco2)c(-c2ccco2)s1)c1ccco1 30.4%
c1ccc(C(=NNc2nc3ccccc3s2)c2ccccn2)cc1 22.1%
CCCCOC(=O)CNc1nnc(SCC(=O)OCC)[nH]c1=O 72.3%
Cc1ccc(SC(CC(=O)c2ccc(C(C)(C)C)cc2)C(=O)O)cc1 (stereo not drawn) 80.3%
Cc1nc2ccc(S(=O)(=O)NCC(=O)O)cc2s1 22.9%
Cc1ccc(/C=C/C(=O)Nc2ccc([N+](=O)[O-])c(NC(=O)/C=C/c3ccc(C)o3)c2)o1 60.6%
Cc1cc2nc3c(=O)[nH]c(=O)nc-3n(C[C@H](O)[C@H](O)[C@H](O)CO)c2cc1C 146%
Cc1ccc(NC(=O)Cn2sc3ccccc3c2=O)cc1 82.3%
COc1cc(NC(=S)N2CCCC(C)C2)c(OC)cc1Cl (stereo not drawn) 44.5%
O=c1ccc2c(-c3ccccc3S(=O)(=O)O)c3ccc(O)c(O)c3oc-2c1O 66.2%
Cc1cc(C)c(/C=C2\C(=O)Nc3ccccc32)[nH]1 77.3%
COc1cccc2c1C(=O)c1c(O)c3c(c(O)c1C2=O)CC(O)(C(C)=NNC(=O)c1ccc(Cl)c(Cl)c1)CC3OC1CC(N)C(O)C(C)O1 (stereo not drawn) 159%

inhibition, inactive:
CN(C)C(=O)N=NC(=O)N(C)C 15.4%
O=C(CN1C(=O)S/C(=C\c2ccccc2F)C1=O)NCCCn1ccnc1 -3.11%
Cc1nc2sc(C(c3ccco3)N3CCOCC3)c(O)n2n1 (stereo not drawn) 7.49%
Cc1cc(C(=O)NN=C/C=C/c2ccco2)n[nH]1 0.98%
OCCn1c(-c2ccccc2)csc1=Nc1ccccc1 -0.19%
COc1ccc(-c2cc3c(c4c2ccn4C)C2CCC3C2)cn1 (stereo not drawn) -5.46%
CCC(c1nnnn1Cc1ccco1)N(CCc1ccccc1)Cc1cc2ccc(OC)cc2[nH]c1=O (stereo not drawn) 5.74%
O=C(CC1N=C2c3ccccc3N=C(SCc3ccccc3Cl)N2C1=O)NCc1ccco1 (stereo not drawn) 5.28%
CN(C)c1ccc(C(CC(=O)O)C(=O)O)cc1 (stereo not drawn) 5.11%
Cc1sc2nc(SCC(=O)c3ccc(O)c(O)c3)n(Cc3ccco3)c(=O)c2c1C 2.72%
Cc1ccc(NC(=O)c2cc(-c3ccc(C)o3)nc3ccccc23)nc1 10.3%
O=C(O)CCn1c(O)c(C=C2N=c3ccccc3=N2)sc1=S -5.43%
CC1CCN(C(=S)c2ccc(-c3ccc(Cl)cc3Cl)o2)CC1 4.49%
COc1ccc(NC2=CC(=S)NC(C)(C)C2)cc1 -3.18%
COc1ccccc1-n1c(-c2cc(-c3ccco3)[nH]n2)n[nH]c1=S 2.25%
CC(=O)Nc1ccc(C(=O)Nc2nc(-c3cc(C)n(Cc4ccccc4)c3C)cs2)cc1 5.86%
O=C(c1ccc[nH]c1=S)N1CCN(S(=O)(=O)c2ccc(Br)cc2Cl)CC1 11.5%
Cc1cccc2cc3c(N)c(C(=O)N4CCCc5ccccc54)sc3nc12 -2.12%
Cc1cc(=O)[nH]c(=S)[nH]1 -4.44%
Cc1cc(NC(=O)C(C)SCC(=O)Nc2cccc(S(=O)(=O)N3CCCCCC3)c2)no1 (stereo not drawn) -0.11%
S=c1[nH]nc2c3c4c(sc3ncn12)CCCC4 17.1%
Cc1ccccc1-n1c(SCC(=O)Nc2cccc3ccccc23)nc(O)cc1=O 2.26%
Cc1cc2c(c(=O)n1Cc1ccco1)C(c1ccccc1)C(C#N)=C(N)O2 (stereo not drawn) 6.2%
O=C(CN1CCN(c2ccc(O)cc2)CC1)NC1CCCc2ccccc21 (stereo not drawn) -0.09%
CC(=O)N1C(=O)/C(=C2\SC(=S)N(NC(=O)c3ccc(O)cc3)C2=O)c2ccccc21 1.92%
CN(C)c1ccc(Nc2c3c4c(cccc4n(C)c2=O)C(=O)c2ccccc2-3)cc1 1.6%
